From PubChem BioAssay (NCI) come the findings set out here.

About 83,000 compounds went through this panel and 20% of them were active in at least one assay; those are over-represented in the sample as a whole.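 How to read the values: 0–100, growth inhibition (40 = 60% inhibited); 0, no net growth; -100 to 0, cell death (-40 = 40% of starting cells died; -100 = all dead).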 The source made the active and inactive calls. Rule for the calls: active = growth percent below 10; inactive = the rest.

The subject of the first experiment is DU-145 prostate. Nature of the experiment: NCI-60 one-dose screen, 48 h (100 = growth as untreated, 0 = no growth, -100 = all killed). As to conditions: 10 µM unless noted.
Consider `O=C1/C(=C\c2cccn2Cc2ccc(F)cc2)c2ccccc2N1c1c(Cl)cccc1Cl`, for which the growth is 91.2% (inactive).
On the same count and under the same terms, the figure for `CC(C)(C)c1ccc(Cn2c(-c3nonc3N)nc3ccccc32)cc1` is 83.3% (inactive).
On the same count and under the same terms, to `CSC(=S)N/N=C(\C)c1ccccn1` belongs 16.1% (inactive); to `CCC(C)C1NC(=O)c2nc(oc2-c2ccccc2)-c2csc(n2)-c2csc(n2)-c2nc(oc2C)-c2coc(n2)CNC(=O)C(C(C)CC)NC1=O` (stereo not drawn), -90.6% (active); to `CCOC(=O)C1=C(C)NC(SCc2nnc(-c3ccc(Cl)cc3)o2)=NC1c1ccc(Br)cc1` (stereo not drawn), 84.3% (inactive).
The same measure, in the same setting: the figure for `CC(CN1CCN(C)CC1)CN1c2ccccc2Sc2ccc(C(F)(F)F)cc21` (stereo not drawn) is 61.7% (inactive); for `Cc1[nH]nc2ccc3nc(-c4ccc5[nH]ncc5c4)c4c(c3c12)CCCC4` it is 33.9% (inactive); for `CCCOC(=O)C1c2cc3c(cc2CC(C)C1C(=O)OCCC)OCO3` (stereo not drawn) it is 112% (inactive).
Turning to `COc1cc(C2CC(c3ccc(Nc4ccnc5cc(Cl)ccc45)cc3)=NN2c2ccccc2)cc(OC)c1OC` (stereo not drawn), the growth is 79.1% (inactive).
Still for that read-out and setting: the figure for `CC(=O)c1c(C)nc(-c2cc(C)cc(Cl)c2)nc1-c1cccc(Oc2ccccc2)c1` is 85.8% (inactive); for `CC(C)NC(=O)OCC#CCOC(=O)NC(C)C` it is 111% (inactive); for `Cc1nc2c(-c3cnc(N)nc3)nc(N3CCOCC3)nc2n1C(C)C` it is 13.4% (inactive).
On the same count and under the same terms, the figure for `[Ag].[Ag].[NH-]S(=O)(=O)c1ccc(N=Nc2cc(N=Nc3ccc(S([NH-])(=O)=O)cc3)c3c(NC(=O)C(Cl)Cl)cccc3c2OC(=O)C(Cl)Cl)cc1.[c-]1nccs1.[c-]1nccs1` is 70.1% (inactive).
Same read-out and setting: to `Nc1ccc(N(O)/C=C2\C=CC=CC2=O)cc1N` belongs 121% (inactive).
For the compound `Cc1nc2ccc(Nc3nc(N4CCOCC4)nc(N4CCN(C)CC4)n3)cc2n1Cc1ccccc1`, the growth was 98.4% (inactive).
Still for that read-out and setting: to `CC(C)CC(NC(=O)C(CCCN=C(N)N)NC(=O)OCc1ccccc1)C(=O)NC(CNC(=O)/C=C/c1ccccc1)C(C)C` (stereo not drawn) belongs 107% (inactive); to `CCOC(=O)c1ccc(NCCC(=O)O)cc1`, 126% (inactive).
Still for that read-out and setting: the figure for `Cc1ccc(-c2cnc3sc4ccc(Cl)cc4n23)cc1` is 101% (inactive); for `COc1cc(C)c2c(=O)c3c(oc2c1)C(=O)c1c(O)c(OC)cc(O)c1C3=O` it is 26.8% (inactive); for `O=C(OCc1ccc2c(Br)cc(Br)c(O)c2n1)c1cc2ccccc2[nH]1` it is -91.6% (active).
Still for that read-out and setting: the figure for `CN1CCN(Cc2ccc(NC(=O)c3cncc(C#Cc4cnc5cccnn45)c3)cc2C(F)(F)F)CC1` is 3.43% (active).
Consider `CCOC(=O)c1ccccc1SC(C[N+](=O)[O-])c1ccccc1` (stereo not drawn), for which the growth was 90.9% (inactive).
The same measure, in the same setting: the figure for `CC(C)CC(NC(=O)OCC1c2ccccc2-c2ccccc21)C(=O)O` (stereo not drawn) is 116% (inactive); for `CN1CCN(Cc2ccc(NC(=O)c3cncc(C#Cc4ccc(N)nc4)c3)cc2C(F)(F)F)CC1` it is 21.4% (inactive).

In another experiment the test system is K-562 leukemia. Described as above. Conditions: 10 µM unless noted.
Consider `O=C(Nc1ccc(Oc2ccc(Nc3nc4ccccc4s3)cc2)cc1)Nc1ccc(Cl)c(C(F)(F)F)c1`, for which the growth was 6.86% (active).
Same read-out and setting: to `C[C@]12CCc3nc(Nc4ccc(O)cc4)sc3C1=CC[C@@H]1[C@@H]2CC[C@]2(C)/C(=N/NC(N)=S)CC[C@@H]12` belongs -2.83% (active).
Same read-out and setting: to `Cc1cc(N=Nc2ccc(-c3ccc(N=Nc4ccc(O)c(C(=O)O)c4)cc3)cc2)c(N)c(N=Nc2ccc(C(=O)O)cc2)c1N` belongs 75.1% (inactive); to `c1ccc2c(c1)cnc1ccccc12`, 97.2% (inactive).
For the compound `Cc1cc(C)c2c(n1)sc1c(Nc3ccc(OCc4ccccc4)cc3)ncnc12`, the growth was 95.2% (inactive).
Same read-out and setting: to `COc1ccc2[nH]c(C(=O)OCc3ccc4cccc(O)c4n3)cc2c1` belongs -3.39% (active); to `Cc1ccc2oc(=O)cc(-c3nc4ccc([N+](=O)[O-])cc4[nH]3)c2c1`, 48.7% (inactive).
Same read-out and setting: to `Cc1nc2ccc(Nc3nc(Cl)nc(N4CCOCC4)n3)cc2n1Cc1ccccc1` belongs 25.7% (inactive).
Still for that read-out and setting: to `CC(=O)c1c(O)c(C)c(O)c2c1OC1=CC(=O)/C(=C(/C)N)C(=O)C12C` (stereo not drawn) belongs 83% (inactive); to `O=C(CI)NCCNc1cccc2c(S(=O)(=O)O)cccc12`, 110% (inactive); to `O=c1[nH]cnc2nc[nH]c12`, 49.3% (inactive).
Turning to `CCN(CC)C(Cl)=Nc1ccc(Cl)cc1`, the growth is 121% (inactive).
On the same count and under the same terms, to `c1ccc2c(Cc3csc4ccccc34)csc2c1` belongs 23.8% (inactive).
On the same count and under the same terms, to `COS(=O)(=O)CCN(CCOS(C)(=O)=O)S(C)(=O)=O` belongs 76% (inactive).
The same measure, in the same setting: the figure for `COc1cc(C2CC(c3cccc(Nc4ccnc5cc(Cl)ccc45)c3)=NN2c2ccccc2)cc(OC)c1OC` (stereo not drawn) is 14% (inactive); for `O=C1/C(=C\c2cccn2Cc2ccc(F)cc2)c2ccccc2N1c1c(Cl)cccc1Cl` it is 70.8% (inactive); for `CC(C)(C)c1ccc(Cn2c(-c3nonc3N)nc3ccccc32)cc1` it is 19.1% (inactive).
As for `CSC(=S)N/N=C(\C)c1ccccn1`, the growth was 8.85% (active).
The same measure, in the same setting: to `CCC(C)C1NC(=O)c2nc(oc2-c2ccccc2)-c2csc(n2)-c2csc(n2)-c2nc(oc2C)-c2coc(n2)CNC(=O)C(C(C)CC)NC1=O` (stereo not drawn) belongs -66.3% (active).
For the compound `CCOC(=O)C1=C(C)NC(SCc2nnc(-c3ccc(Cl)cc3)o2)=NC1c1ccc(Br)cc1` (stereo not drawn), the growth is 60.7% (inactive).
On the same count and under the same terms, the figure for `CC(CN1CCN(C)CC1)CN1c2ccccc2Sc2ccc(C(F)(F)F)cc21` (stereo not drawn) is -31.2% (active); for `Cc1[nH]nc2ccc3nc(-c4ccc5[nH]ncc5c4)c4c(c3c12)CCCC4` it is 14.3% (inactive); for `CCCOC(=O)C1c2cc3c(cc2CC(C)C1C(=O)OCCC)OCO3` (stereo not drawn) it is 99.6% (inactive).
On to `COc1cc(C2CC(c3ccc(Nc4ccnc5cc(Cl)ccc45)cc3)=NN2c2ccccc2)cc(OC)c1OC` (stereo not drawn), for which the growth is 19.1% (inactive).
The same measure, in the same setting: to `CC(=O)c1c(C)nc(-c2cc(C)cc(Cl)c2)nc1-c1cccc(Oc2ccccc2)c1` belongs 19.9% (inactive); to `CC(C)NC(=O)OCC#CCOC(=O)NC(C)C`, 87.9% (inactive).
As for `Cc1nc2c(-c3cnc(N)nc3)nc(N3CCOCC3)nc2n1C(C)C`, the growth was 12.6% (inactive).
On the same count and under the same terms, the figure for `[Ag].[Ag].[NH-]S(=O)(=O)c1ccc(N=Nc2cc(N=Nc3ccc(S([NH-])(=O)=O)cc3)c3c(NC(=O)C(Cl)Cl)cccc3c2OC(=O)C(Cl)Cl)cc1.[c-]1nccs1.[c-]1nccs1` is 83.8% (inactive).
Turning to `Nc1ccc(N(O)/C=C2\C=CC=CC2=O)cc1N`, the growth was 93.5% (inactive).
Still for that read-out and setting: to `Cc1nc2ccc(Nc3nc(N4CCOCC4)nc(N4CCN(C)CC4)n3)cc2n1Cc1ccccc1` belongs 29.3% (inactive); to `CC(C)CC(NC(=O)C(CCCN=C(N)N)NC(=O)OCc1ccccc1)C(=O)NC(CNC(=O)/C=C/c1ccccc1)C(C)C` (stereo not drawn), 92.3% (inactive).
Regarding `CCOC(=O)c1ccc(NCCC(=O)O)cc1`, the growth was 90.4% (inactive).
On the same count and under the same terms, the figure for `Cc1ccc(-c2cnc3sc4ccc(Cl)cc4n23)cc1` is 110% (inactive).
Still for that read-out and setting: to `COc1cc(C)c2c(=O)c3c(oc2c1)C(=O)c1c(O)c(OC)cc(O)c1C3=O` belongs -23.8% (active); to `O=C(OCc1ccc2c(Br)cc(Br)c(O)c2n1)c1cc2ccccc2[nH]1`, 1.14% (active); to `CN1CCN(Cc2ccc(NC(=O)c3cncc(C#Cc4cnc5cccnn45)c3)cc2C(F)(F)F)CC1`, 2.91% (active).
The same measure, in the same setting: to `CCOC(=O)c1ccccc1SC(C[N+](=O)[O-])c1ccccc1` (stereo not drawn) belongs 56.8% (inactive); to `CC(C)CC(NC(=O)OCC1c2ccccc2-c2ccccc21)C(=O)O` (stereo not drawn), 116% (inactive); to `CN1CCN(Cc2ccc(NC(=O)c3cncc(C#Cc4ccc(N)nc4)c3)cc2C(F)(F)F)CC1`, 1.27% (active).
